Screening results: PubChem BioAssay, National Center for Advancing Translational Sciences (NCATS)
SW480 rereplic: DNA re-replication induction in SW480 cells; SW480 DNA re-replication, Hoechst DNA content imaging, 48 h; Potency, µM (top dose mostly 46.1 µM), without a hit: at the top dose re-replication activation, usual class: activators; 1.8% of 340,000 active; also: % of control where 0% means no effect; nearly all actives have a fitted effect of over 55% in size
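DNA re-replication was detected as more nuclei of elevated Hoechst intensity after 48 hr exposure to compound (23 nL pinned per well of 250 cells).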
PINK1 modulator: changes PINK1 expression. PINK1 immunofluorescence, high-content cytometry, 24 h. 0.2% of 410,000 active. Potency, µM (highest dose often 76.6 µM), for the others: at the highest dose activation (PINK1 increase), most hits filed as activators; active = well fitted activation curve with a large enough effect; inconclusive = small, poorly fitted or top-dose-only effect; cell line not stated here; also: % of control where 0% means no effect; nearly all actives have a fitted effect of over 65% in size
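A stable cell line was treated with compounds at 5 concentrations for 24 hours, with CCCP as control. PINK1 levels and mitochondrial localization were measured by immunofluorescence with mitochondrial, cell and nuclear markers after fixation, read by laser-scanning cytometry.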
KB-3-1 cytotox: kills parental KB-3-1 adenocarcinoma cells; KB-3-1 viability, CellTiter-Glo ATP luminescence, 72 h; Potency, µM (series often up to 46.1 µM), most hits filed as cytotoxic; 1.4% of 400,000 active; AID 1347075; also: % is scaled to controls: 0 for no effect and ±100 for the full control effect; nearly all actives have a fitted effect of over 60% in size
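KB-3-1 parental drug-naive adenocarcinoma cells in DMEM/10% FBS, incubated 72 h at 37 C with pin-transferred compounds across a concentration series. Viability by CellTiter-Glo luminescence; concentration-response curves fitted after normalization.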
KB-V1 MDR tox: kills drug-selected multidrug resistant KB-V1 cells; KB-V1 MDR cells viability, CellTiter-Glo, 72 h; Potency, µM (titrated, usually from 46.1 µM), most hits filed as cytotoxic; 3.4% of 400,000 active; AID 1347076; also: % is scaled to controls: 0 for no effect and ±100 for the full control effect; nearly all actives have a fitted effect of over 60% in size
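KB-V1, DMEM (no phenol red) + 10% FBS; cpd pin-transferred, titration series; 72 h, 37 degrees C; CellTiter-Glo, luminescence. Data normalized, curve-fit.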
MCF10A rerep: inducers of DNA re-replication in MCF 10A breast cells. MCF 10A DNA re-replication, Hoechst nuclear intensity, 48 h. Potency, µM (highest dose often 46.1 µM), for the others: at the top dose activity, positive = re-replication, usual class: activators. 2.9% of 350,000 active; also: % of control where 0% means no effect; nearly all actives have a fitted effect of over 50% in size
TSG101-PTAP inh: blocks PTAP/TSG101 interaction to inhibit HIV-1 budding; Q99816; Fluorescence polarization, FITC-PTAP peptide / Tsg101 binding; 340,000 tested, under 10 active; Potency, µM (top dose mostly 115 µM), for the others: at the highest dose activity change, negative = inhibition, most hits filed as inhibitors; active = well fitted inhibition curve with a large enough effect in the main read-out, with a control signal flat, not every such curve was filed as active; inconclusive = small, poorly fitted or top-dose-only effect, or effect the other way, or a change in a side signal; inactive = no such curve, though single readings can be large or run the other way; also: % of control where 0% means no effect
Target sequence (Q99816 whole entry, looked up): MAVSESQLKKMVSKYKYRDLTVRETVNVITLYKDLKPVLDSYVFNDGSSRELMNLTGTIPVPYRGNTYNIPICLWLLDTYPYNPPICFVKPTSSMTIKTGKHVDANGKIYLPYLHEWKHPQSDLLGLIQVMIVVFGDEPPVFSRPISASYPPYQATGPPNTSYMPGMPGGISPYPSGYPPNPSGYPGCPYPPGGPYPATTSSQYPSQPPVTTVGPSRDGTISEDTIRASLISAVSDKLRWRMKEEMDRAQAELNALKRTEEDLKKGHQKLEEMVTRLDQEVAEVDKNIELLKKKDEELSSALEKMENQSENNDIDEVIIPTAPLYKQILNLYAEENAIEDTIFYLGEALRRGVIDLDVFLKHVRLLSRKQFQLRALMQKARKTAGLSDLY
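Fluorescence anisotropy tracks displacement of a FITC-tagged PTAP peptide (50 nM) from the Tsg101 binding domain (10 uM), following a 20 min room-temperature incubation at pH 7.5.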
* = called active by the depositor; i = inactive; ? = inconclusive; · = not tested or not shown; [ ] = remark or other dose. An excerpt weighted towards active compounds, which were near 6.8% of everything screened. Unless noted, calls follow the shape of the dose curve; as a rule, active = well fitted curve in the direction sought with a large enough effect; inconclusive = small, poorly fitted or top-dose-only effect, or another doubt; inactive = no such curve, though single readings can be large; an effect the other way counts as inactive or inconclusive. Potency is read from the fitted curve at half-maximal effect.

SMILES	SW480 rereplic	PINK1 modulator	KB-3-1 cytotox	KB-V1 MDR tox	MCF10A rerep	TSG101-PTAP inh
O=C(C1CCCN(S(=O)(=O)c2cccc3nsnc23)C1)N1CCN(c2ccccc2)CC1 (stereo unspecified)	·	5.5%	?	i	·	·
CCOc1ccc(CCNC(=O)c2cc3sccc3n2C)cc1OCC	6.1%	1.7%	i	8.2µM*	10.3%	-0.2%
Cc1oc(-c2cccc(Cl)c2)nc1CS(=O)(=O)CC(=O)NCc1ccccc1Cl	·	1.7%	i	i	·	·
Cc1ccccc1NC(=O)CN1CCC(C(=O)c2ccc3c(c2)OCCO3)CC1	28.6%	0.8%	i	?	3.3%	-0.3%
COC(=O)c1ccc(NC(=O)CC2C(=O)N(c3ccc(C)cc3)C(=O)N2CC(C)C)cc1 (stereo unspecified)	6.5%	-1.7%[38.3 µM]	i	23.1µM*	-3.2%	·
Cc1ccc(Cl)cc1N1CCN(C(=O)c2ccc(C)c(-n3c(C)nc4cccnc43)c2)CC1	·	2.5%	i	i	·	·
Cc1ccc(CN(Cc2cc3cc4c(cc3[nH]c2=O)OCCO4)Cc2nnnn2Cc2ccco2)cc1	?	-3.2%[38.3 µM]	i	14.6µM*	?	-3.2%
COc1ccc(-c2noc(-c3ccccc3C(=O)N3CCOCC3)n2)cc1	-11.8%	8.4%[38.3 µM]	i	9.2µM*	19.7%	1.5%
Cc1nn(-c2ccccc2)c(C)c1/C=N/NC(=O)c1cc(-c2ccc(Br)s2)[nH]n1	14.6µM*	-3.3%	?	?	4.11µM*	1.2%
NC(=O)c1cccc(-c2ccnc3c2CC(C(=O)Nc2cccc(C(F)(F)F)c2)O3)c1 (stereo unspecified)	·	-0.3%	?	23.1µM*	·	·
O=C1CC(c2ccccc2)CC(O)=C1C=NCc1ccccc1Cl (stereo unspecified)	-0.9%	11.4%[38.3 µM]	?	?	?	-1.8%
O=C(OCC(=O)N1CCc2ccccc21)c1c2c(nc3ccccc13)CCCCC2	-2.7%	0.3%	?	4.61µM*	10.3µM*	-2.0%
Cc1ccccc1-c1nnc2c3ccccc3c(C)nn12	-6.5%	-3.0%	?	7.31µM*	0.5%	-5.8%
CCCn1c(NC(=O)c2cccc(S(=O)(=O)N3CCCC3)c2)nc2ccccc21	?	6.9%[38.3 µM]	16.4µM*	16.4µM*	18.4µM*	-0.2%
O=c1c(Cl)c(Cl)cnn1Cc1nnc(-c2ccccc2Br)o1	4.61µM*	-0.2%	i	?	3.26µM*	-2.9%
O=[N+]([O-])c1cc(CN2CCOCC2)c2cccnc2c1O	?	4.8%	i	i	10.7%	-0.1%
CCCCOc1ccc(C(=O)NCc2nnnn2-c2ccc(C)c(C)c2)cc1	·	-0.8%	·	·	·	·
Cc1cccc(CNC(=O)c2cnn(-c3nccc(-c4cc5ccccc5o4)n3)c2C2CC2)n1	·	4.9%	·	·	·	·
N#CC1=C2SCN(C3CCCCC3)CN2C(=O)CC1c1c(F)cccc1Cl (stereo unspecified)	·	0.2%	i	?	·	·
COc1cc([C@@H]2C[C@H]3CN(c4ccccc4)C(=O)[C@]34CCCN24)cc(OC)c1OC	-2.7%	5.3%	?	i	18.4µM*	-0.5%
CCC(C)S(=O)(=O)c1oc(-c2cccs2)nc1S(=O)(=O)c1ccccc1 (stereo unspecified)	·	-1.0%	·	·	·	·
COc1ccc(CN2CCCC(c3nc(-c4ccncc4)ncc3-c3ccccc3C)C2)c(OC)c1 (stereo unspecified)	·	1.0%	·	·	·	·
C=CCN(C(=O)CSC1=NC(=O)CN1C(C)=O)c1nc(C)c(-c2ccccc2)s1	-109.5%	8.6%	i	i	11.6µM*	4.3%
COc1ccccc1N1CCN(c2cc(=O)n(Cc3ccc(F)cc3)c(=O)[nH]2)CC1	16.4µM*	10.7%	5.17µM*	?	?	-0.6%
COc1ccccc1N1CCN(C(=O)Cn2c(=O)nc(-c3ccccc3)c3cc(Cl)ccc32)CC1	·	0.5%	·	·	·	·
SMILES	SW480 rereplic	PINK1 modulator	KB-3-1 cytotox	KB-V1 MDR tox	MCF10A rerep	TSG101-PTAP inh
COc1ccccc1-c1ncn(Cc2cccc(-c3ccccc3)c2)c1-c1ccco1	·	·	?	14.6µM*	·	·
Cc1ccc(/C=c2/sc3n(c2=O)CCCN=3)o1	0.8%	-0.3%	i	i	6.8%	0.7%
C[C@H](NC(=O)OCc1ccccc1)C(=O)NNC(=O)[C@H](Cc1ccccc1)NC(=O)OC(C)(C)C	-5.0%	0.1%	i	i	-11.8%	0.8%
O=C(Nc1nnc(CSCc2ccc(Cl)cc2)s1)c1cccc([N+](=O)[O-])c1	-1.1%	?	i	i	25.6%	-5.6%
Cc1ccc(C(=O)NCC(c2ccc3c(c2)OCO3)N2CCN(c3ccc(F)cc3)CC2)cc1 (stereo unspecified)	·	-0.1%	i	i	·	·
COc1cccc(/C=C2\CCCCC2=O)c1	74.3%	-2.8%	i	?	3.8%	-0.6%
CC(=O)N=c1c(C#N)cc2c(=O)n3cccc(C)c3nc2n1Cc1ccco1	0.581µM*	11.8%	i	?	?	-0.5%
COc1cc(OC)c(/C=C/c2ccc3ccccc3n2)c(OC)c1	·	·	0.517µM*	i	·	·
N#Cc1ccc(/C=C/C(=O)c2ccccc2)cc1	-0.1%	-0.9%	i	i	20.6µM*	-7.8%
CN(C)c1cc[n+](CC(=O)Nc2c(Cl)cc(Cl)cc2Cl)cc1	-140.2%	0.4%	8.2µM*	i	-1.6%	-5.4%
CC(C)n1c(C(=O)OCC(=O)NCc2ccc3c(c2)OCO3)cc2sccc21	7.6%	4.6%[38.3 µM]	i	i	14.6µM*	1.1%
CSc1ncc(Cl)c(C(=O)Nc2c(C(=O)c3ccc(C)cc3)oc3ccccc23)n1	·	-0.4%	i	i	·	·
COc1ccc(-c2nc3scc(CCNS(=O)(=O)c4ccc5c(c4)OCCO5)n3n2)cc1	·	0.9%	·	·	·	·
Cc1noc(C)c1COc1ccc(C(=O)N2CCC(C)CC2)cc1	2.2%	-1.3%	i	23.1µM*	0.3%	-0.9%
O=C(NCc1nnc2n1CCN(Cc1cc3c(cc1Cl)OCO3)CC2)c1cccc(F)c1	·	-0.5%	·	·	·	·
Cc1ccc(SCC(=O)Nc2cc([N+](=O)[O-])ccc2O)cc1	0.1%	15.8µM*	i	i	17.0%	-8.5%
CCCSS/C(CCO)=C(/C)N(C=O)Cc1cnc(C)nc1N	?	·	·	·	13.3µM*	·
CCNc1ccc(Br)cc(C(=O)/C=C/c2c(Cl)cccc2Cl)c1=O	?	2.2%	?	i	23.1µM*	-2.7%
Nc1nonc1C(=O)N/N=C/c1cc2c(cc1[N+](=O)[O-])OCO2	-13.5%	39.8µM*	i	i	-12.5%	-1.7%
